# PubChem BioAssay (Tox21)
# Results filed as inconclusive are left out. A number with no mark means an inactive call. Calls of active or inactive are those of the source. Calls come from the whole dose curve; as a rule, active = well fitted activation curve with a large enough effect in the repeat runs; inconclusive = weak or mixed curves; inactive = no such curve, though single readings can be large or run the other way.
# Experiment: qHTS assay to identify small molecule agonists of the estrogen related receptor signaling pathway with the pleiotropic PPARgamma coactivator (PGC) (AID 1224823)
# Conditions: ERR/PGC reporter cell line, luciferase agonist mode; series mostly up to 46.1 µM; activation: at the top concentration
# Summary of the method: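 Cell-based luciferase assay in the NTP-supplied PGC/ERR line, 2,000 cells/well; 18 h compound exposure at 37 C, luminescence after One-Glo.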
# % is set by controls: 0 for no effect and ±100 for the full control effect; potency is the fitted concentration of half-maximal effect.
Compound,activation [%],Potency
CN1Cc2sccc2C(c2ccc(O)c(O)c2)C1 (configuration not stated),6.77,
CC(C)COC(=O)OCN1C(=O)CN(CCN2CC(=O)N(COC(=O)OCC(C)C)C(=O)C2)CC1=O,2.15,
c1ccc2c(c1)CCC[C@H]2Nc1nc2ccccc2[nH]1,-6.87,
O=C(Nc1nc2ccccc2n1CCN1CCOCC1)c1cccc([N+](=O)[O-])c1,-5.48,
O=Nc1c(-c2c(O)[nH]c3cc(Br)ccc23)[nH]c2ccccc12,,1.14 µM (active)
CC#CCOC(=O)c1c(C)nc2sc3c(c2c1N)CCC(O)C3 (configuration not stated),-7.75,
CCCCS(=N)(=O)CC[C@H](N)C(=O)O (some centres not stated),3.6,
O=c1ccc2ccc(O)c(O)c2o1,11.4,
C[C@@H](N)C1CCC(C(=O)Nc2ccncc2)CC1 (some centres not stated),-16.4,
Oc1ccc2ccccc2c1SSc1c(O)ccc2ccccc12,-12.8,
Nc1nc2c(cnn2CCc2ccccc2)c2nc(-c3ccco3)nn12,12.5,
Cc1nn(-c2ccccc2)c(C)c1/C=N/N1CCN(Cc2ccccc2)CC1,-6.1,
NCCCCCCCCCCN,0.643,
COc1ccc(CCn2nnnc2C2(c3ccc(C)cc3)CC2)cc1,4.33,
COc1cccc(OC)c1OCCNCC1COc2ccccc2O1 (configuration not stated),-7.52,
Cn1c(=O)c2[nH]c(C3CCCC3)nc2n(C)c1=O,-1.33,

Compound,activation [%],Potency
Clc1ccc(N2CCN(Cc3c[nH]c4ncccc34)CC2)cc1,6.51,
Nc1nc(OCC2CCCCC2)c2[nH]cnc2n1,7.92,
NCC(O)(CS(=O)(=O)O)c1ccc(Cl)cc1 (configuration not stated),-6.12,
OC[C@H]1O[C@@H](n2cnc3cncnc32)[C@H](O)[C@@H]1O,-21.7,
O=C1NC(=O)C(c2ccccc2[N+](=O)[O-])=C1Nc1ccc(O)c(Cl)c1,5.04,
N[C@H](CCCP(=O)(O)O)C(=O)O,4.79,
O=c1[nH]c2cc(C(F)(F)F)ccc2n1-c1cc(C(F)(F)F)ccc1O,-5.94,
O=C(c1ccc2c(c1)OCCO2)N1CCCCC1,5.13,
O=C(O)c1ccccc1Nc1cccc(OCc2ccc3ccccc3n2)c1,6.68,
O=c1[nH]c(=S)[nH]c(-c2ccccc2)c1Cc1c(O)ccc2ccccc12,-8.5,
COc1cc(/C=C(\C#N)C(=O)c2ccc(O)c(O)c2)cc(I)c1O,7.42,
CC(=O)[C@H]1CCC2C3CC=C4C[C@@H](OS(=O)(=O)O)CC[C@]4(C)C3CC[C@@]21C (some centres not stated),-5.22,
CC(C)(CO)Cc1cc(C(C)(C)C)c(O)c(C(C)(C)C)c1,-3.69,
NC(=Nc1ccccc1)NC(=O)c1nc(Cl)c(N)nc1N,-0.614,
Nc1nc(SCc2ccc([N+](=O)[O-])cc2)c2ncn([C@@H]3O[C@H](CO)C(O)[C@H]3O)c2n1 (some centres not stated),0.452,
c1ccc2c(c1)CC(N1CCN(c3cccc4c3OCCO4)CC1)C2,-6.53,
